A selection: hits, their analogues and other compounds. The true share with any hit is near 7.5%.
ELG1 genotoxic – induces genotoxicity in HEK293T cells with luciferase-tagged ELG1. 330,000 compounds, 1.3% hits. Potency, µM (doses to about 46 µM), without a hit: at the highest dose activity change, positive = activation, actives largely listed as activators. HEK293T ELG1-luciferase reporter, luminescence, 16 h; further: % of control where 0% means no effect; nearly all actives have a fitted effect of over 60% in size
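Genotoxicity was scored as increased ELG1-luciferase reporter signal, measured by ONE-Glo luminescence (30 min, room temperature). Compound or vehicle exposure of the HEK293T reporter cells lasted 16 hr at 37°C.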
NPC1 prom act – activates the NPC1 promoter | Huh7 NPC1 promoter luciferase reporter, 24 h | Potency, µM (highest dose often 9.22 µM), for inactives: top-dose activation, hits mostly activators | 320,000 compounds, 2.4% hits; further: % of control where 0% means no effect; nearly all actives have a fitted effect of over 60% in size
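Cells: Huh7 expressing luciferase under the NPC1 promoter, 1500/well. Seeded 2 h, compound added, incubated 24 h at 37 °C. Luciferase reagent, 10 min ambient, then luminescence.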
SMN2 splice enh – SMN2 splice variant enhancement | HEK293 SMN2-luciferase splicing reporter, luminescence, 30-36 h | Potency, µM (series often up to 46.1 µM), without a hit: at the top dose activity change, positive = activation, usual class: activators | 210,000 compounds, 2.8% hits; further: % of control where 0% means no effect; nearly all actives have a fitted effect of over 55% in size
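qHTS luciferase splicing reporter: luminescence rises when SMN2 exon 7 is included in transfected HEK293 cells. Compound exposure lasted 30-36 h at 37C, with 4.5 mM final sodium butyrate as control, followed by a ONE-Glo read.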
FLuc modulator – firefly luciferase modulation, counter-screen for miR-21 project; 360,000 compounds, 6.9% hits; Potency, µM (doses to about 57.5 µM), for the others: at the top dose activity change, negative = inhibition, actives largely listed as inhibitors; purified FLuc, Km substrates, luminescence inhibition;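 further: plate controls were vehicle for no effect and reference inhibitor for full effect; nearly all actives have a fitted effect of over 55% in size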
Target sequence (P08659 whole entry, looked up): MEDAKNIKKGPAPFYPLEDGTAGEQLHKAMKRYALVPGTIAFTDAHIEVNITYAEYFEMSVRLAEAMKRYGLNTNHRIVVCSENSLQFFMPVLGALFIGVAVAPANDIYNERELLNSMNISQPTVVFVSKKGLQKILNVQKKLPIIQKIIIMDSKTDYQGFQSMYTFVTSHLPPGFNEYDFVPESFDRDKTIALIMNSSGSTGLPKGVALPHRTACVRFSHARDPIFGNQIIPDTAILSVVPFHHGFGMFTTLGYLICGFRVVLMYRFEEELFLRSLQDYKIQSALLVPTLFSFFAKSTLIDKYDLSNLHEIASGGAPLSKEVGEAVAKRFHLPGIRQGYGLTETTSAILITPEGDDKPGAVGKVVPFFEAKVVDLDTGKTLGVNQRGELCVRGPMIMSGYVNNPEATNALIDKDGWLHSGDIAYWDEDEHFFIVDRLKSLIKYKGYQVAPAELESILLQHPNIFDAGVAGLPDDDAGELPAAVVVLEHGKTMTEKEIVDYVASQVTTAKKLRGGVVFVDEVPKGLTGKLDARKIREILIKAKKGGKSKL
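Biochemical qHTS of compounds, final roughly 60 µM downward over six points, against 10 nM purified firefly luciferase using Km concentrations of substrates (10 uM D-luciferin, 10 uM ATP) in Tris acetate pH 7.5 buffer; luminescence output.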
Rab9 promoter act – activators of Rab9 promoter; Potency, µM (top dose mostly 9.22 µM), for inactives: at the top dose activation, negative = inhibition, hits mostly activators; AID 485297; 320,000 compounds, 2.8% hits; Huh7 Rab9 promoter-luciferase reporter, luminescence, 24 h; further: % of control where 0% means no effect; nearly all actives have a fitted effect of over 60% in size
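Measured in stably transfected Huh7 cells bearing a Rab9 promoter–luciferase construct: 24 h compound treatment at 37 °C, followed by luminescence detection.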
* hit, by the source's call; [ ] = dose if it differs, or a comment. The call rests on the fitted dose curve; in most records, active means well fitted curve in the direction sought with a large enough effect; inconclusive means small, poorly fitted or top-dose-only effect, or another doubt; inactive means no such curve, though single readings can be large; an effect the other way counts as inactive or inconclusive. Potency means the concentration at half of the fitted maximal effect.

For CCOc1ccc(CNC(=O)c2ccc(NC(=O)c3nsc4ccccc34)cc2)cc1 the results were FLuc modulator 7.6µM*.
Screening CCOc1ccc(/C=N/NC(=O)CC(=O)NCc2ccccc2)cc1 returned ELG1 genotoxic 1%, NPC1 prom act 4%, SMN2 splice enh -9%, FLuc modulator inconclusive and Rab9 promoter act -4%.
NS(=O)(=O)c1ccc(CNC(=O)/C=C/c2cccc([N+](=O)[O-])c2)cc1 was read as ELG1 genotoxic 0%, NPC1 prom act 0%, FLuc modulator -1% and Rab9 promoter act 2%.
`CCOC(=O)CSC1=NC(=O)/C(=C/c2ccc(OC)cc2)S1` gave ELG1 genotoxic inconclusive, NPC1 prom act -27%, SMN2 splice enh -10%[1.84 µM], FLuc modulator 13µM* and Rab9 promoter act -32%.
Screening Cc1cccc(C)c1OCC(=O)NCc1nnc(SCC(=O)NC2CCCCC2C)n1C (configuration not stated) returned ELG1 genotoxic 2%, NPC1 prom act -1%, SMN2 splice enh 22µM*, FLuc modulator 11% and Rab9 promoter act 1%.
COc1cccc(C(=O)Nc2ccc(NC(=O)C(C)(C)C)cn2)c1 was read as ELG1 genotoxic inconclusive, NPC1 prom act 0.35µM*, SMN2 splice enh 0.89µM*, FLuc modulator 0.85µM* and Rab9 promoter act 0.32µM*.
For Cc1ccc(NC(=O)CSCC(=O)O)cc1 the results were ELG1 genotoxic 1%, NPC1 prom act -5%, FLuc modulator 2% and Rab9 promoter act 14%.
`COC(=O)c1ccccc1NC(=O)CN(c1ccc(OC)cc1)S(C)(=O)=O` gave ELG1 genotoxic -3%, NPC1 prom act -5%, SMN2 splice enh -8%, FLuc modulator -2% and Rab9 promoter act -3%.
`CC(C)c1ccccc1NC(=O)Cn1cnc2c1c(=O)n(C)c(=O)n2C` gave SMN2 splice enh -29% and FLuc modulator 0%.
`Cc1ccc(C(=O)/C=C/NCc2ccc(F)cc2)cc1` gave ELG1 genotoxic 10%, NPC1 prom act -3%, SMN2 splice enh 29%, FLuc modulator 17µM* and Rab9 promoter act 5%.
`COc1cc(NC(=O)Nc2nnc(N3CCCCCC3)s2)cc(OC)c1` gave FLuc modulator -3%.
Screening COc1ccc(NC(=O)CN(C)C(=O)c2ccc(NS(=O)(=O)c3cccc([N+](=O)[O-])c3)cc2)cc1 returned ELG1 genotoxic -3%, NPC1 prom act 3%, FLuc modulator 24µM* and Rab9 promoter act -2%.
`CC(C)c1ccc(-c2noc(SCC(=O)N3CCCCC3)n2)cc1` gave FLuc modulator 2.4µM*.
O=C(NCc1ccccc1)c1cccc(COc2ccccc2Cl)c1 was read as ELG1 genotoxic inconclusive, NPC1 prom act 1.8µM*, SMN2 splice enh 13µM*, FLuc modulator 15µM* and Rab9 promoter act 1.8µM*.
`Cc1cccc(/C(N)=N/OC(=O)COc2ccccc2Cl)c1` gave ELG1 genotoxic inconclusive, NPC1 prom act 22%, SMN2 splice enh inconclusive, FLuc modulator 19µM* and Rab9 promoter act 16%.
For NCCCc1c(-c2ccccc2)nc(N)[nH]c1=O the results were SMN2 splice enh 7%[9.22 µM].
Cc1ccc(Cl)cc1NC(=O)CCCn1c(=O)c2cccn2c2cccnc21 was read as FLuc modulator -2%.
`O=c1oc(CCCO)cc2ccc(C#Cc3ccsc3)cc12` gave ELG1 genotoxic 12%, NPC1 prom act inconclusive, FLuc modulator inconclusive and Rab9 promoter act -9%.
CCCOC(=O)c1ccc(NC(=O)Cc2cccs2)cc1 was read as ELG1 genotoxic inconclusive, NPC1 prom act inconclusive, FLuc modulator 19µM* and Rab9 promoter act inconclusive.
Screening COc1ccc(-n2nnc3c(SCC(=O)NCc4ccco4)ncnc32)cc1 returned ELG1 genotoxic 5%, NPC1 prom act -4%, SMN2 splice enh -12%, FLuc modulator 9.5µM* and Rab9 promoter act -10%.
`Cc1ccc2oc(-c3ccc(Cl)c(NC(=O)c4ccc(-c5ccccc5[N+](=O)[O-])o4)c3)nc2c1` gave SMN2 splice enh -9% and FLuc modulator inconclusive.
Cc1cc2nc(-c3ccccc3)cc(=O)n2[nH]1 was read as ELG1 genotoxic 11%, NPC1 prom act inconclusive, FLuc modulator 6.7µM* and Rab9 promoter act inconclusive.
For C/C(=N\NC(=O)c1cc(Br)ccc1O)c1cccc(NC(=O)c2ccccc2F)c1 the results were ELG1 genotoxic 10%, NPC1 prom act -1%, FLuc modulator inconclusive and Rab9 promoter act -5%.
For Cc1cc(=S)n(-c2ccccc2)n1C the results were ELG1 genotoxic 16µM*, NPC1 prom act 17%, SMN2 splice enh -17%, FLuc modulator 8% and Rab9 promoter act 25%.
For NC(=O)c1c(NC(=O)c2cc3ccccc3o2)sc2c1CCC2 the results were ELG1 genotoxic 0.92µM*, NPC1 prom act 0.32µM*, SMN2 splice enh 2.2µM*, FLuc modulator 0.43µM* and Rab9 promoter act 0.22µM*.
O=C(CNC(=O)C1COc2ccccc2O1)N/N=C/c1ccc(O)cc1O (configuration not stated) was read as ELG1 genotoxic inconclusive, NPC1 prom act -3%, SMN2 splice enh -91%, FLuc modulator 4% and Rab9 promoter act -13%.
For COc1ccc(Nc2oc(-c3ccccc3)nc2C#N)cc1 the results were ELG1 genotoxic inconclusive, NPC1 prom act 1.8µM*, SMN2 splice enh inconclusive, FLuc modulator inconclusive and Rab9 promoter act 1.6µM*.
Screening COC(=O)[C@H](Cc1ccccc1)NC(=O)Cn1cnc2c(NCc3ccccc3)ncnc21 returned ELG1 genotoxic -3%.
CCOC(=O)c1sc(C)c2c1NC(c1ccc(Cl)cc1)NC2=O (configuration not stated) was read as ELG1 genotoxic -3%, NPC1 prom act 0%, SMN2 splice enh -1%, FLuc modulator -1% and Rab9 promoter act 2%.
Screening Cc1ccc(OCC(=O)N2CCc3ccccc32)cc1 returned ELG1 genotoxic 16µM*, NPC1 prom act 2.8µM*, SMN2 splice enh 14µM*, FLuc modulator 2.7µM* and Rab9 promoter act 3.5µM*.
Screening O=C(O)c1ccc(-c2nc(-c3cccc(C(F)(F)F)c3)cs2)cc1 returned ELG1 genotoxic 4%, NPC1 prom act 24%, SMN2 splice enh 2%, FLuc modulator inconclusive and Rab9 promoter act -2%.
`O=C(CSc1nnc(NC2CCCCC2)s1)Nc1ccc(N2CCOCC2)cc1` gave ELG1 genotoxic 10%, NPC1 prom act 17%, SMN2 splice enh -13%, FLuc modulator 13µM* and Rab9 promoter act 14%.
For O=C(Nc1ccccc1)c1sc2cc(C(F)(F)F)cnc2c1-c1cccs1 the results were ELG1 genotoxic 2%, NPC1 prom act -2%, SMN2 splice enh -19%, FLuc modulator -2% and Rab9 promoter act 0%.
Screening O=C1N=C(N2CCN(Cc3ccccc3)CC2)S/C1=C/c1cccs1 returned ELG1 genotoxic 0%, NPC1 prom act 20%, FLuc modulator 9.5µM* and Rab9 promoter act 27%.

Source: PubChem
